This is a sample that favours compounds with a hit; in the whole collection about 2.5% have one here.
FXN GAA850 act – frataxin GAA850 promoter activation. HEK293 lucGAA850 FXN promoter luciferase reporter, 24 h; percent of 10 µM SAHA response. activation, % at 6 µM. 360,000 compounds, 0.56% hits;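 active = activation above the average of all compounds screened plus 3 SD, cutoff fixed separately per campaign, cut at about 7.5% in these data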;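 also: 0% = DMSO wells and 100% = 10 µM SAHA wells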
PAX8 reporter – PAX8 transcriptional activity inhibition; inhibition, % at 12.6 µM; RMG-I TPO-luciferase reporter, SteadyGlo, 24 h; 360,000 compounds, 1.2% hits;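 active = mean replicate inhibition at least 60% with every replicate also reaching 60%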;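 also: luciferase light reporting Pax8 driven TPO promoter activity; plate controls were median of neutral control wells for no effect and mitoxantrone controls for full effect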
EWS-Fli block – EWS/Fli transcriptional activity inhibition | AID 651661 | 350,000 compounds, 0.67% hits | A673 NR0B1-luciferase reporter, viability-normalised | inhibition, % at 12.6 µM;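 active = mean inhibition of at least 50% after viability correction, with every replicate also passing that limit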;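 also: firefly luciferase signal divided by Alamar Blue viability fluorescence both relative to DMSO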
HIV Env fusion – blocks HIV Env-driven cell-cell fusion; HeLa-JRFL Env/CEM21 cell fusion, luciferase; inhibition, % at 12.3 µM; 360,000 compounds, 1.1% hits;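 active = mean replicate inhibition score of at least 50 and every replicate individually at or above 50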;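 also: 0% = plate neutral controls and 100% = maraviroc near 300 nM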
CFTR F508del cor – CFTR F508del correction in bronchial cells | AID 720511 | 350,000 compounds, 0.36% hits | CFBE cells, YFP halide quenching; stimulated with forskolin plus potentiator P3; % fluorescence drop versus neutral controls | activity (quench increase), % at 7.58 µM;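 active = mean added fluorescence quench of at least 8% versus neutral control, with both replicates also reaching 8%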;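 also: cells transiently co-express mutant CFTR-F508del with the halide-sensitive YFP; corrector assay measuring rescue of mutant channel to the surface after 24 h compound exposure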
* marks the source's active call; other numbers are inactive results; [ ] = dose if it differs, or a comment.

What do the screens show for `O=C(C[C@@H]1C[C@@H]2c3cc(NC(=O)CC4CC4)ccc3O[C@@H]2[C@H](CO)O1)NCc1ccccc1F`?
EWS-Fli block: -5.7; CFTR F508del cor: -0.6

Results for COc1ccc(NC(=O)N(C)C[C@H]2Oc3ccc(NS(=O)(=O)c4cn(C)cn4)cc3CC(=O)N([C@@H](C)CO)C[C@H]2C)cc1 ?
PAX8 reporter: 1.1; EWS-Fli block: -1.1; HIV Env fusion: -12.2[16.7 µM]; CFTR F508del cor: 1.6

Results for CC[C@@H]1CCC[C@@H](O)[C@@H](C)C(=O)O[C@H](C)[C@@H](C)C/C=C(C)/C(OC)=C\C(=O)N(C)C([C@@H](C)CC)C(=O)N(C)[C@@H](C(C)C)C(=O)N(C)[C@@H](COC)C(=O)N2CCC[C@H]2C(=O)N(C)[C@@H](C(C)C)C(=O)N2CCC[C@H]2C(=O)O1 (stereo partly drawn) ?
PAX8 reporter: 88.3*; EWS-Fli block: 19.8; HIV Env fusion: 19.6; CFTR F508del cor: -4.7

Results for COc1ccc(C(=O)CN2CCN(CCN3C(=O)c4cccc5cccc(c45)C3=O)CC2)cc1 ?
FXN GAA850 act: -2.9; PAX8 reporter: -3.8; EWS-Fli block: -22.5; HIV Env fusion: 9.2; CFTR F508del cor: 2.0

What do the screens show for `CC1(C)N=C(N)N=C(N)N1c1cc(Cl)ccc1Cl`?
FXN GAA850 act: -1.9; PAX8 reporter: 0.7; EWS-Fli block: -0.9; HIV Env fusion: -5.6

What do the screens show for `N#C[C@@H]1[C@H](c2ccc(C#Cc3ccccc3F)cc2)[C@@H](CO)N1C(=O)C1CCC1`?
PAX8 reporter: 32.2; EWS-Fli block: 37.7; HIV Env fusion: 31.3[16.7 µM]; CFTR F508del cor: 4.3

Results for N#C/C(=C/c1ccc(N2CCOCC2)o1)c1ccc(Br)cc1 ?
FXN GAA850 act: 16.3*

Results for COCC#Cc1ccc2c(c1)O[C@@H](CN(C)CC1CCOCC1)[C@H](C)CN([C@@H](C)CO)S2(=O)=O ?
EWS-Fli block: -0.6; HIV Env fusion: -14.9[16.7 µM]; CFTR F508del cor: 0.3

Results for C[C@@H]1CN([C@@H](C)CO)C(=O)c2cccc(NC(=O)C3CCOCC3)c2O[C@@H]1CN(C)Cc1ccc(C(=O)Nc2ccccc2N)cc1 ?
PAX8 reporter: 12.1; EWS-Fli block: -17.6; CFTR F508del cor: -1.7

How did COc1cc(C(=O)NC2CCN(C)CC2)ccc1Nc1ncc2c(n1)N(Cc1ccccc1)CCC(=O)N2C do in these assays?
FXN GAA850 act: -0.9; PAX8 reporter: -296.3; EWS-Fli block: 54.9*; HIV Env fusion: -306.7; CFTR F508del cor: -10.9

What do the screens show for `CC(=O)c1ccc(N2Cc3ccccc3C2=NC(=O)c2cccs2)cc1`?
FXN GAA850 act: 4.2; PAX8 reporter: -93.7; HIV Env fusion: -2.1

How did COCC(=O)Nc1ccc2c(c1)[C@@H]1C[C@@H](CC(=O)N3CCOCC3)O[C@H](CO)[C@@H]1O2 do in these assays?
PAX8 reporter: 17.3; EWS-Fli block: -3.7; HIV Env fusion: -8.0[16.7 µM]; CFTR F508del cor: -2.2

What do the screens show for `CC(C)(C)NC(=O)C(c1ccccc1)N(Cc1cccs1)C(=O)c1csnn1` (stereo not drawn)?
FXN GAA850 act: 1.0; HIV Env fusion: 71.9*

How did CCCCCCCCN1C(=O)[C@H](CC(=O)NCc2ccc(OC)c(OC)c2)C[C@@]2(C(=O)OCC)CCC=C12 do in these assays?
PAX8 reporter: 35.2; EWS-Fli block: 12.4; HIV Env fusion: 34.8; CFTR F508del cor: 3.6

What do the screens show for `CCn1c(SCC(=O)N/N=C/c2ccc(O)c(OC)c2)nc2ccccc21`?
FXN GAA850 act: -1.4; PAX8 reporter: 2.5; EWS-Fli block: 8.9; HIV Env fusion: 5.0; CFTR F508del cor: 8.3*

What do the screens show for `CO[C@@H]1CN(C)C(=O)c2cc(NC(=O)CC(F)(F)F)ccc2OC[C@H](C)N(C(=O)c2ccccc2F)C[C@H]1C`?
PAX8 reporter: -28.8; CFTR F508del cor: -0.8

What do the screens show for `CCCN1[C@H](C(=O)NCC)[C@@H](CO)[C@@H]2Cn3c(ccc(-c4ccc(C(=O)N(C)C)cc4)c3=O)[C@@H]21`?
PAX8 reporter: -10.8; EWS-Fli block: 6.8; CFTR F508del cor: -1.4

How did O=C(c1ccccc1)c1ccccc1N1C(=O)C=CC1=O do in these assays?
FXN GAA850 act: -0.3; PAX8 reporter: 53.2; EWS-Fli block: 1.6; HIV Env fusion: 5.0; CFTR F508del cor: -8.1

Results for CCN1[C@H](C(=O)NC2CCCC2)[C@@H](CO)[C@@H]2Cn3c(ccc(-c4ccccc4F)c3=O)[C@@H]21 ?
PAX8 reporter: 9.5; EWS-Fli block: -2.7; CFTR F508del cor: -0.2

How did COc1ccc(CC(=O)NCc2ccc(-n3cccc3)cc2)cc1OC do in these assays?
FXN GAA850 act: 0.2; PAX8 reporter: 27.2; EWS-Fli block: 59.8*; HIV Env fusion: -274.9; CFTR F508del cor: 11.0*

How did C[C@@H]1CN([C@@H](C)CO)S(=O)(=O)c2ccc(Br)cc2O[C@H]1CN(C)S(=O)(=O)c1ccc(F)cc1 do in these assays?
PAX8 reporter: -6.8; EWS-Fli block: -10.2; HIV Env fusion: 11.0[16.7 µM]

Results for CC(=O)c1ccc(NC(=O)c2cnn3ccccc23)cc1 ?
FXN GAA850 act: -3.1; PAX8 reporter: 33.9; EWS-Fli block: 69.2*; HIV Env fusion: 44.9; CFTR F508del cor: -4.6

What do the screens show for `Cc1nc2ccccn2c1-c1csc(Nc2cccc(O)c2)n1`?
FXN GAA850 act: -2.0; PAX8 reporter: 16.4; EWS-Fli block: 20.2; HIV Env fusion: -257.2

What do the screens show for `C[C@H](CO)N1C[C@H](C)[C@H](CN(C)Cc2ccc(C(F)(F)F)cc2)OCCCC[C@H](C)Oc2ccc(NS(=O)(=O)c3ccc(F)cc3)cc2C1=O`?
PAX8 reporter: 106.1*; EWS-Fli block: 73.3*; HIV Env fusion: 7.7[16.7 µM]; CFTR F508del cor: 2.2

How did COc1cccc(-c2nc(CS(=O)(=O)CC(=O)NCCCN3CC(C)CC(C)C3)c(C)o2)c1 (stereo not drawn) do in these assays?
FXN GAA850 act: 1.0; PAX8 reporter: 117.8*; EWS-Fli block: 0.4; HIV Env fusion: 6.0; CFTR F508del cor: -7.7

How did CC(=O)N(C[C@H]1N[C@H](CO)[C@@H]1c1ccc(-c2cccnc2)cc1)C1CCCC1 do in these assays?
PAX8 reporter: 11.0; EWS-Fli block: 0.8; CFTR F508del cor: 4.7

What do the screens show for `Cc1ccc(S(=O)(=O)Nc2ccc3c(c2)C(=O)N([C@@H](C)CO)C[C@@H](C)[C@H](CN(C)CC2CCCCC2)O3)cc1`?
PAX8 reporter: 0.9; EWS-Fli block: 0.6; HIV Env fusion: 8.4[16.7 µM]; CFTR F508del cor: 0.5

How did CCc1nnc(NC(=O)CCS(=O)(=O)c2ccc(C)cc2)s1 do in these assays?
FXN GAA850 act: 1.9; PAX8 reporter: 64.2*; EWS-Fli block: -36.3; CFTR F508del cor: 1.7

Results for CCCN(C)C[C@@H]1OCCCC[C@H](C)Oc2ccc(NC(=O)CCC(F)(F)F)cc2C(=O)N([C@@H](C)CO)C[C@@H]1C ?
PAX8 reporter: 4.1; EWS-Fli block: -0.7; HIV Env fusion: 2.3[16.7 µM]; CFTR F508del cor: 0.4

Results for O=C(C1CCCC1)N1[C@@H](CO)[C@@H](c2ccccc2)C12CN(CCC(F)(F)F)C2 ?
PAX8 reporter: -38.1; EWS-Fli block: -2.3; HIV Env fusion: 6.9[16.7 µM]; CFTR F508del cor: -3.9

How did CN(C)S(=O)(=O)c1ccc2c(c1)/C(=C/c1cc3c([nH]1)CCCC3)C(=O)N2 do in these assays?
FXN GAA850 act: 0.9; PAX8 reporter: -40.8; EWS-Fli block: -0.6; HIV Env fusion: -31.9; CFTR F508del cor: 8.6*

Compound activity as filed in PubChem BioAssay.
